High-throughput results from PubChem.
JMJD2A Tudor = qHTS Assay for Inhibitors of JMJD2A-Tudor Domain; 390,000 tested, 4.4% active; AlphaScreen JMJD2A-Tudor / H3K4me3 peptide binding; Potency, µM (highest dose often 114 µM), inactives show at the top dose activity change, negative = inhibition, hits mostly inhibitors; Lysine-specific demethylase 4A (Homo sapiens), O75164; note: % is set by controls: 0 for no effect and ±100 for the full control effect; nearly all actives have a fitted effect of over 50% in size
BAZ2B inh = qHTS Assay for Inhibitors of BAZ2B. Bromodomain adjacent to zinc finger domain protein 2B (Homo sapiens), Q9UIF8. AlphaScreen BAZ2B-H3K14Ac peptide displacement. Potency, µM (titrated, usually from 114 µM), without a hit: at the top dose activity change, negative = inhibition, hits mostly inhibitors. 360,000 tested, 4.4% active. AID 504333, 2011; note: % is set by controls: 0 for no effect and ±100 for the full control effect; nearly all actives have a fitted effect of over 60% in size
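AlphaScreen displacement: compounds (up to 110uM) incubated 30 min at room temperature with a preformed 50 nM BAZ2B/50 nM biotinylated H3K14Ac peptide complex in PBS pH 7.4 with Tween-20. Donor and acceptor beads at 10 ug/mL final added, 20 min light-protected before reading.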
Sfp PPTase inh = qHTS Assay for Inhibitors of Bacillus subtilis Sfp phosphopantetheinyl transferase (PPTase). 4'-phosphopantetheinyl transferase ffp (Bacillus subtilis), Q9F4F7. Biochemical Sfp PPTase activity, qHTS. Potency, µM, inactives show largest response in the series, negative = inhibition, actives largely listed as inhibitors. 310,000 tested, 3.5% active;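 note: the enzyme is Sfp with the accession as filed and its product quenches rhodamine fluorescence; 0% = enzyme reaction without inhibitor and -100% = no enzyme wells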
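Buffer: 50 mM Hepes-Na pH 7.6, 10 mM MgCl2, 0.01% Nonidet P-40, 0.01% BSA. Enzyme 15 nM, pre-exposed to compound 15 min; substrates then added and fluorescence change tracked over 30 min.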
L3MBTL1 inh = qHTS Assay for the Inhibitors of L3MBTL1; Lethal(3)malignant brain tumor-like protein 1 (Homo sapiens), Q9Y468; AlphaScreen L3MBTL1–H3K9me1 peptide binding; Potency, µM (highest dose often 57.1 µM), for inactives: at the highest dose activity, negative = inhibition, actives largely listed as inhibitors; 230,000 tested, 0.66% active; note: % is set by controls: 0 for no effect and ±100 for the full control effect; nearly all actives have a fitted effect of over 60% in size
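Displacement of a biotinylated histone H3(1-15) peptide monomethylated at Lys9 (75 nM) from L3MBTL1 (50 nM) was measured by AlphaScreen after a 30 min room-temperature compound incubation; cefsulodin titration served as intraplate control.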
G9a inh = qHTS Assay for Inhibitors of Histone Lysine Methyltransferase G9a; Histone-lysine N-methyltransferase EHMT2 (Homo sapiens), Q96KQ7; 350,000 tested, 8.8% active; G9a H3K9 monomethylation, AlphaScreen, 2 h; Potency, µM (titrated, usually from 102 µM), for the others: at the highest dose activity, negative = inhibition, actives largely listed as inhibitors; note: % is set by controls: 0 for no effect and ±100 for the full control effect; nearly all actives have a fitted effect of over 75% in size
Target sequence (Q96KQ7 913-1193 limits assumed): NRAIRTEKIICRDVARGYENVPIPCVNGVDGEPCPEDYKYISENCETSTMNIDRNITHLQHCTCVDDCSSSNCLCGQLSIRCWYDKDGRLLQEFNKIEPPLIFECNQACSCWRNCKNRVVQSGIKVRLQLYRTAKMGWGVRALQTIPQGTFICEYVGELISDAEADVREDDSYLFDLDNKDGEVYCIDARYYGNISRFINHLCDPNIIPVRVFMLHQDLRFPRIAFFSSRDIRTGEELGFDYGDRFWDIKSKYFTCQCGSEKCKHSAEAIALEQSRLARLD
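Signal arises when biotinylated H3K9 peptide, once monomethylated, bridges streptavidin donor and antibody-captured acceptor beads. Enzyme at 20 nM was preincubated 15 min with test compounds; peptide 500 nM and SAM 20 uM then reacted for 2 h.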
HP1b binding inh = HTS for Inhibitors of HP1-beta Chromodomain Interactions with Methylated Histone Tails; Chromobox protein homolog 1 (Homo sapiens), P83916; AlphaScreen HP1-beta / biotin-H3K9me3 peptide binding; Potency, µM (titrated, usually from 114 µM), for the others: at the top dose activity change, negative = inhibition, most hits filed as inhibitors; 390,000 tested, 0.56% active; AID 540317, 2011; note: nearly all actives have a fitted effect of over 70% in size
Target sequence (P83916 whole entry, looked up): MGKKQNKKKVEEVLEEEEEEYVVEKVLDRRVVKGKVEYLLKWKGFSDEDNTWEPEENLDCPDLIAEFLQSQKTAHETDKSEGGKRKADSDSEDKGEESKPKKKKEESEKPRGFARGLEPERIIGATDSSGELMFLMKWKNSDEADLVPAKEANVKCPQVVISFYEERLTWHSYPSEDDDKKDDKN
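HP1-beta protein (50 nM final) preincubated 30 min at room temperature with biotinylated H3(1-18)K9me3 peptide (50 nM) in PBS pH 7.4, 0.01% Tween-20, then compound added for 30 min. AlphaScreen streptavidin donor/nickel chelate acceptor beads (10 ug/mL final), 30 min dark, luminescence read.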
Starred values were filed as active, the others as inactive; ? = inconclusive; . = no result given; [ ] = dose if it differs, or a comment. Compounds with a hit are over-represented: about 12% of the library has one in this group of screens. Calls come from the whole dose curve; as a rule, active = well fitted curve in the direction sought with a large enough effect; inconclusive = small, poorly fitted or top-dose-only effect, or another doubt; inactive = no such curve, though single readings can be large; an effect the other way counts as inactive or inconclusive. Potency is the fitted concentration of half-maximal effect.

SMILES	JMJD2A Tudor	BAZ2B inh	Sfp PPTase inh	L3MBTL1 inh	G9a inh	HP1b binding inh
C#C[C@@]1(O)CCC2C3CCC4=CC(=O)CCC4C3CC[C@@]21CC (stereo not given in full)	.	.	-15%	.	1%[2.33 µM]	.
CCC(Sc1nc2ccc(N)cc2s1)C(=O)Nc1nccs1 (stereo not given)	50µM*	-32%	-5%	.	13µM*	26%
CC(=O)c1c(C)oc2c1cc(NS(=O)(=O)c1ccc(C(C)(C)C)cc1)c1ccccc12	-31%	-29%	.	.	-9%[59 µM]	15%
Cc1cc(C(=O)CSc2nnc(-c3ccc4c(c3)OCO4)o2)c(C)n1-c1ccc(F)cc1	-14%	-37%	7%	2%	6%[59 µM]	26%
Cn1c(=O)c2[nH]c(SCCN3CCOCC3)nc2n(C)c1=S	16µM*	.	.	.	.	5%[57 µM]
CNc1ncncc1-c1ccccc1CN(C)C	.	.	7%	.	-7%[0.501 µM]	.
CCOC(=O)c1c(NC(=O)CSc2ncccn2)sc2c1CCN(Cc1ccccc1)C2	22µM*	?	-21%	-6%	?	-14%
CCOCCc1nnc(NC(=O)C(=O)c2cc(C)n(-c3ccc(C)c(C)c3)c2C)s1	-11%	4%	.	.	?	28%
S=c1[nH]c2cnccc2n1Cc1ccccc1	18µM*	-18%	?	.	7.1µM*	11%
Cc1ccc(C(=O)N/C(=C\c2ccco2)C(=O)NCCCn2ccnc2)cc1	22µM*	7.9µM*	2%	?	-8%[59 µM]	20%
COc1ccc(S(=O)(=O)N2CCN(C(=O)c3sccc3-c3ccccc3)CC2)cc1	-12%	-6%	.	3%	-9%	31%
COc1ccc(CCNc2nc(=S)[nH]c3cc(OC)c(OC)cc23)cc1OC	?	-1%	14%	.	?	25%
COc1ccc(/C=C(\NC(=O)/C=C/c2ccco2)C(=O)NCCc2nc3ccccc3[nH]2)cc1	?	50µM*	-7%	-14%	?	?
COc1cc(NS(=O)(=O)c2ccc(N/C=C(\C=O)c3nc4ccccc4o3)cc2)nc(OC)n1	79µM*	79µM*	9%	6%	35µM*	6%
COc1ccc(C)cc1NC(=O)C(c1ccccc1)N1CCN(CC(=O)N2CCOCC2)CC1 (stereo not given)	-12%	-15%	.	15%	45µM*	21%
COc1ccc(CC(=O)NCc2ccc3c(c2)CCN3C(=O)c2cccc(C)c2)cc1	-23%	0%	.	.	-2%[59 µM]	1%
COc1cccc(CN2CCN(Cc3ccc4c(NC(C)=O)cccc4n3)CC2CCO)c1 (stereo not given)	22µM*	-12%	-19%	1%	50µM*	31%
O=C(Oc1ccccc1)N1CCC2(CC1)CCN(c1ccccc1)CC2	.	.	-1%	.	5%[12.7 µM]	.
COc1ccc(-n2c(C)cc(C=O)c2C)cc1Cl	-16%	5%[57.1 µM]	1%	-17%	13%	2%
CC(=O)Oc1ccc(C(=O)[C@H]2[C@H]3C(=O)N(c4ccc(C)cc4C)C(=O)[C@H]3[C@@H]3C=CC=NN32)cc1	?	-36%	50µM*	-22%	3.5µM*	-22%
Clc1ccc2c(N/N=C/c3ccccc3Br)ccnc2c1	?	-5%	-29%	2%	27%[59 µM]	4%
O=C(/C=C/c1ccccc1Cl)NC1CCS(=O)(=O)C1 (stereo not given)	5µM*	0%	5%	1%	6%	-18%
COc1ccc(C(=O)N2CCN(C3CCC(c4ccccc4)CC3)CC2)cc1OC (stereo not given)	2.8µM*	50µM*	-26%	2%	3.2µM*	-49%
O=C(COc1ccccc1)NCC(c1cccs1)S(=O)(=O)c1ccc(Cl)cc1 (stereo not given)	18µM*	-11%	.	.	10µM*	14µM*
CCOC(=O)Nc1cc2c(cc1[N+](=O)[O-])-c1ccccc1C2=O	-20%	.	.	.	.	30%
SMILES	JMJD2A Tudor	BAZ2B inh	Sfp PPTase inh	L3MBTL1 inh	G9a inh	HP1b binding inh
Cc1cc(S(=O)(=O)NC2CCCCC2)ccc1OCC(=O)NCc1ccccn1	28µM*	-27%	-19%	-6%	10%[59 µM]	21%
Cn1c(C(=O)N2CCCC2)cc2c(=O)n(C)c3ccccc3c21	-10%	-5%	12%	.	12%	39%
COC(=O)c1c(NC(=O)Cc2ccccc2)sc2c1CC(C)(C)NC2(C)C	-26%	-8%	28µM*	-2%	.	-9%
NC(=O)c1ccccc1NC(=O)CSc1cn[nH]n1	4%	9%	10%	.	-5%[59 µM]	31%
O=C(Nc1ccc(Br)cc1)C1C2C=CC3(O2)C1C(=O)N(CCN1CCCCC1)C3C(=O)NC1CCCCC1 (stereo not given)	-18%	-16%	14%	.	50µM*	2%
CC1CCCCC1NC(=O)CN1c2cccc3cccc(c23)S1(=O)=O (stereo not given)	-2%	2%	.	2%	22%[12.7 µM]	32%
Cc1ccc(CNC(=O)CNS(=O)(=O)c2cccs2)cc1	-2%	-1%	.	.	11%[59 µM]	27%[57 µM]
CC1=NN(C(=O)c2ccccc2F)C(O)(c2ccc(Cl)cc2)C1 (stereo not given)	-33%	50µM*	14%	-15%	3%	25%
CN(C)c1ccc(C(=O)/C=C/c2ccc(Br)cc2)cc1	-26%	-5%	-15%	-1%	?	40%
CC(C)N1CCC(N2CCN(C3CCCC3)CC2CCO)CC1 (stereo not given)	5%[11.4 µM]	-2%	4%	-2%	.	39%
Cc1ccc(OCc2cc(C(=O)N3CCN(CC(=O)NC(C)C)CC3)no2)cn1	-22%	1%	15%	.	20%	10%
O=C(O)CCCN=CC1=C(O)CNC1=O	22µM*	-18%	15%	-1%	?	-16%
COc1ccc(S(=O)(=O)N2CCOCC2)cc1NC(=O)CCNC(=O)c1ccc(Cl)cc1	-6%	6%	.	2%	-32%	29%
O=C(/C=C/c1cccs1)N1CCCCC1	-6%	-18%	4%	-13%	23%	14%
O=c1[nH]n(Cc2ccccc2)c2ccccc12	-12%	3%	16%	-7%	?	33%
COc1ccc(C(=O)NCCc2c[nH]c3ccccc23)cc1OC	-19%	-34%	9%	3%	.	34%
COc1cc(C(=O)Nc2nc3c(s2)Cc2c(Br)ccc(OC)c2-3)cc(OC)c1OC	-26%	-3%	.	.	0%[59 µM]	16%
COc1ccc(C2Nc3ccccc3NC3=C2C(=O)CC(C)(C)C3)cc1 (stereo not given)	-1%	-4%	8%	.	-18%	37%
